A selection: hits, their analogues and other compounds. The true share with any hit is near 7.4%.
NPC1 promoter act: NPC1 promoter activation; Huh7 NPC1 promoter luciferase reporter, 24 h; Potency, µM (highest dose often 9.22 µM), actives largely listed as activators; 320,000 tested, 2.4% active; further: nearly all actives have a fitted effect of over 60% in size
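Luminescence from an NPC1 promoter-driven luciferase reporter in stably transfected Huh7 cells was measured after 24 h compound treatment at 37 °C, followed by 10 min ambient incubation with luciferase detection reagent.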
ELG1 genotoxic: genotoxicity induction in ELG1-luciferase HEK293T cells | HEK293T ELG1-luciferase reporter, luminescence, 16 h | Potency, µM (doses to about 46 µM), hits mostly activators | 330,000 tested, 1.3% active; further: nearly all actives have a fitted effect of over 60% in size
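Step 1: seed 2,000 HEK293T ELG1-luciferase cells per well. Step 2: add compound or DMSO, incubate 16 hr at 37 °C. Step 3: ONE-Glo, 30 min at room temperature, read luminescence.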
FLuc modulator: inhibits or activates purified firefly luciferase, miR-21 counter-screen; Potency, µM (titrated, usually from 57.5 µM), most hits filed as inhibitors; AID 588342; purified FLuc, Km substrates, luminescence inhibition; 360,000 tested, 6.9% active; P08659; further: nearly all actives have a fitted effect of over 55% in size
Target sequence (P08659 whole entry, looked up): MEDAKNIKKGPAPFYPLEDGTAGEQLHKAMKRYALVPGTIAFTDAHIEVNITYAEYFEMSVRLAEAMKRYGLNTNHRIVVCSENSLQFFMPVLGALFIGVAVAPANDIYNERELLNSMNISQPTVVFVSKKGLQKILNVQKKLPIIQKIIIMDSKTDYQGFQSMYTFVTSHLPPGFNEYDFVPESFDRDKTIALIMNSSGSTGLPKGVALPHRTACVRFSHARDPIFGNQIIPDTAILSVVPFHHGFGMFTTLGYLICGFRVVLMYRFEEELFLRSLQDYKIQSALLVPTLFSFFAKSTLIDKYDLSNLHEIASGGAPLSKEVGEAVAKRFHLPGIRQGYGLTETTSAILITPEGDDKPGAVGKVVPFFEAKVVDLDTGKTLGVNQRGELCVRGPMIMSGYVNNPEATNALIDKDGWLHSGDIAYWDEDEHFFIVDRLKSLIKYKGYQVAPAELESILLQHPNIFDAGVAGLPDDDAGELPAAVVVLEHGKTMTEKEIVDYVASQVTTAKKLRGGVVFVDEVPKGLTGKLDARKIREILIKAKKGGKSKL
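Purified P. pyralis luciferase, 10 nM final, with Km-level 10 uM D-luciferin and 10 uM ATP in 50 mM Tris acetate pH 7.5, 10 mM Mg acetate, 0.01% Tween-20, 0.05% BSA; 6-point qHTS titration about 60 µM downward; luminescence read.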
Rab9 promoter act: activates the Rab9 promoter. Potency, µM (series often up to 9.22 µM), actives largely listed as activators. Huh7 Rab9 promoter-luciferase reporter, luminescence, 24 h. 320,000 tested, 2.8% active; further: nearly all actives have a fitted effect of over 60% in size
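Using Huh7 cells stably transfected with Rab9 promoter–luciferase, compounds were incubated 24 h at 37 °C, 5% CO2; luciferase luminescence was read 10 min after reagent addition.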
SMN2 splice up: SMN2 splice variant enhancement; HEK293 SMN2-luciferase splicing reporter, luminescence, 30-36 h; 210,000 tested, 2.8% active; Potency, µM (highest dose often 46.1 µM), actives largely listed as activators; further: nearly all actives have a fitted effect of over 55% in size
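qHTS luciferase splicing reporter: luminescence rises when SMN2 exon 7 is included in transfected HEK293 cells. Compound exposure lasted 30-36 h at 37C, with 4.5 mM final sodium butyrate as control, followed by a ONE-Glo read.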
Numbers stand for hits; 0 = inactive; ? = inconclusive; - = no result given; [ ] = dose if it differs, or a comment. The call rests on the fitted dose curve; in most records, active means well fitted curve in the direction sought with a large enough effect; inconclusive means small, poorly fitted or top-dose-only effect, or another doubt; inactive means no such curve, though single readings can be large; an effect the other way counts as inactive or inconclusive.

SMILES | NPC1 promoter act | ELG1 genotoxic | FLuc modulator | Rab9 promoter act | SMN2 splice up
NS(=O)(=O)c1ccc2nc(NC(=O)c3ccc4c(c3)OCCO4)sc2c1 | 0 | 0 | 0 | 0 | -
Oc1ccccc1/C=N/NC(=S)NC1CC2C=CC1C2 (stereo not drawn) | ? | ? | 13.5µM | ? | -
CCCCCCC#Cc1ccc2c(c1)COc1c3ccccc3nn1-2 | 0.79µM | 0 | ? | 0.89µM | -
COc1ccccc1NC(=O)CCCC(=O)OCC(=O)c1ccc(F)cc1 | 0 | 0 | 0 | 0 | -
O=C(CCS(=O)(=O)c1ccccc1)Nc1ccc(S(=O)(=O)Nc2ncccn2)cc1 | 0 | 0 | 0 | 0 | -
CCOC(=O)c1c(NC(=O)c2cc(=O)c3c(C)cc(C)cc3o2)sc(C(C)=O)c1C | - | - | 0 | - | 0
O=C(/C=C\c1ccco1)Nc1cc([N+](=O)[O-])ccc1F | 0 | ? | 0 | 0 | 0
COc1cccc(C(=O)NCC(=O)OCc2cc(=O)n3c(C)csc3n2)c1 | - | - | 0 | - | -
O=[N+]([O-])c1ccc2nc(-c3ccncc3)[nH]c2c1 | ? | ? | 17µM | 0 | -
O=C(O)c1csc(-c2ccc(Cl)cc2)n1 | 0 | 0 | 0 | 0 | 0
COc1cccc(NC(=O)C2CCCN(S(=O)(=O)c3cn(C(C)C)cn3)C2)c1 (stereo not drawn) | - | - | 0 | - | -
CCC(=O)Nc1sc2c(c1C#N)CCCCC2 | 0 | 0 | 0[2.3 µM] | ? | ?
CC1CCCC(NC(=O)c2ccc3c(c2)OCCO3)C1C (stereo not drawn) | 3.98µM | ? | 13.5µM | 1.58µM | -
COc1ccc(/C(N)=N/OC(=O)CSc2ccccc2)cc1 | ? | ? | 4.78µM | 3.16µM | 0
COc1ccccc1NC(=S)NNC(=O)c1cc(C)nn1C | 0 | 0 | ? | 0 | 0
NC(=O)N/N=C/c1cn(-c2ccccc2)nc1-c1ccccc1 | 0 | ? | 6.75µM | 0 | ?
COc1ccc(-c2nn(-c3ccccc3)cc2/C=C/C(=O)OCC(=O)Nc2ccccc2C#N)cc1 | 0 | ? | 0 | 0 | 0
O=C(Nc1ccc(F)cc1)[C@H](Cc1ccccc1)N1Cc2ccccc2C1=O | - | - | 0 | - | 0
CCOC(=O)C(=O)Nc1c(C(=O)Nc2cccc(F)c2)oc2ccccc12 | - | - | 0 | - | 0
O=C(N/N=C/c1cccs1)c1ccc2c(c1)OCO2 | 2.5µM | 9.2µM | 2.7µM | 1.3µM | 13µM
CCCCC#Cc1ccc2c(c1)COc1c3ccccc3nn1-2 | 0.35µM | ? | 2.7µM | 7.1µM | -
NCCSS(=O)(=O)CCN | - | - | - | - | 0[9.22 µM]
COc1cc(/C=C2/C(=O)N(c3cccc(Br)c3)N=C2C)cc(OC)c1O | 0 | 0 | 17µM | 0 | -
CC(C)(C)OC(=O)N/N=C\c1cccnc1 | 0 | 0 | 11µM | ? | -
Cn1nc(C(F)(F)F)c2cc(C(=O)Nc3ccc(F)cc3)sc21 | 0 | 0 | 0 | 0 | -
SMILES | NPC1 promoter act | ELG1 genotoxic | FLuc modulator | Rab9 promoter act | SMN2 splice up
O=C(COC(=O)C1CCCCC1)NCCc1ccccc1 | 0 | 0 | 17µM | 0 | 0
O=C(CSc1nnc2[nH]c(=O)cc(-c3ccccc3)n12)Nc1ccccc1C(F)(F)F | - | - | 2.69µM | - | -
CC[C@@]1([N+](=O)[O-])C[C@H]2C=C[C@@H]1C2 | - | - | - | - | 0[9.22 µM]
O=C(c1ccco1)N1N=C(c2ccc3nccnc3c2)CC1c1ccccc1 (stereo not drawn) | 0 | 0 | 17µM | 0 | 0
O=C(Nc1ccccc1)Nc1sccc1-c1nc2ccccc2s1 | 0 | 0 | 15.1µM | 0 | -
CCOc1ccc2oc(C(=O)NNC(=O)c3ccccc3O)c(C)c2c1 | 0 | ? | 10.7µM | 0 | -
C=CCn1c(=O)c(C(=O)Nc2ccccc2S(N)(=O)=O)c(O)c2ccccc21 | 2.5µM | ? | ? | 3.2µM | -
O=C(Nc1ccc(N2CCCCC2)cc1)c1ccccn1 | ? | ? | 0.0675µM | ? | 0
CC(C)NC(=O)c1ccc(NC(=O)N2CCCCc3ccccc32)cc1 | - | - | 0 | - | -
COc1ccc(-c2coc3cc(OC)cc(OC)c3c2=O)cc1 | ? | ? | 15µM | ? | 0
COc1ccc(/C=C\c2onc(C)c2S(=O)(=O)N2CCC(C(=O)Nc3cccc(Cl)c3)CC2)cc1 | - | - | 0 | - | 0
CC(C)OC(=O)c1cc(NC(=O)c2nn(C)cc2Br)cc(C(=O)OC(C)C)c1 | 0 | 0 | 0 | 0 | 0
COc1ccc(-n2nc(C(=O)Nc3cc(C)ccn3)c3c4ccccc4n(C)c3c2=O)cc1Cl | - | - | 0 | - | 0
C=C1C(=O)OC2C[C@@]3(C)CCCC(C)C3=CC12 (stereo partly drawn) | - | - | - | - | 0

Screening data deposited in PubChem BioAssay by National Center for Advancing Translational Sciences (NCATS).
